Test [1] is described as follows: qHTS assay for small molecule agonists of the p53 signaling pathway (AID 651631; calls by dose curve; note: nearly all actives have a fitted effect of over 15% in size). The essentials:
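Fluorescence intensity from cleaved LiveBLAzer B/G substrate (2 h, room temperature) served as the signal. Beforehand, HCT-116 reporter cells bearing p53 response elements were treated 16 h at 37 °C with DMSO-dissolved compounds.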
In general terms: In qHTS, concentration-response curves come from the screen itself.

Test [2] in a line: qHTS assay for small molecules that induce genotoxicity in human embryonic kidney cells expressing luciferase-tagged ATAD5 (AID 651632). Note: nearly all actives have a fitted effect of over 15% in size. The essentials: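 Reporter cells (HEK293T) express luciferase-tagged ATAD5, a protein that accumulates after DNA damage. Treat 16 hr at 37C/5% CO2, add Amplite, wait 30 min at RT, and read luminescence.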
Test [3] is described as follows: qHTS assay for small molecule agonists of the p53 signaling pathway - cell viability (AID 651633; calls by dose curve;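 note: p53RE-bla HCT reporter cells with a stable beta-lactamase p53 reporter; series mostly up to about 83 µM; nearly all actives have a fitted effect of over 30% in size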). In short, it runs like this:
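Viability counter-read: CellTiter-Glo luminescence (30 min, room temperature) in the same p53RE-bla plates. These plates had been exposed to compounds for 16 h at 37 C.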

A short description of test [4]: qHTS assay for small molecules that induce genotoxicity in human embryonic kidney cells expressing luciferase-tagged ATAD5 - cell viability (AID 651634; calls by dose curve; note: nearly all actives have a fitted effect of over 25% in size). The essentials:
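Seeding of 2,000 HEK293T ATAD5-luciferase cells per well preceded pin-tool compound transfer. Plates sat 15.5 hr at 37C under 5% CO2, then fluorescence was read after 30 min with CellTiter-Fluor.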

Test [5] in a line: qHTS assay for small molecule disruptors of the mitochondrial membrane potential - cell viability (AID 720634; calls by dose curve;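 note: human HepG2 liver cancer cells; series mostly up to about 83 µM; nearly all actives have a fitted effect of over 20% in size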). The essentials: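 Measuring cytotoxicity alongside mitochondrial potential, the screen quantified ATP by luminescence in HepG2 cells after 1 hr compound incubation and a 30 min room-temperature CellTiter-Glo step.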
The nature of test [6]: qHTS assay for small molecule disruptors of the mitochondrial membrane potential (AID 720635). Note: potency is the fitted concentration of half-maximal effect. In short, it runs like this:
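Mitochondrial membrane potential tracked with Mito-MPS dye, red aggregates (ex 540/em 590 nm) against green monomers (ex 490/em 535 nm). Compound treatment 1 hr at 37C, dye 30 min in HepG2.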

Test [7] is described as follows: qHTS assay to test for compound auto fluorescence at 590 nm (red) in HepG2 cells (AID 720674). The essentials:
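Red autofluorescence (Ex/Em 540/590 nm, Rose Bengal sodium equivalents) was measured in HepG2 cells, 2,000 per well in MEM plus 10% FBS, plated overnight at 37 C. Readings were taken 1 hr after adding 23 nL compound or DMSO, at 37 C and 5% CO2.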

A short description of test [8]: qHTS assay to test for compound auto fluorescence at 535 nm (green) in HepG2 cells (AID 720675).
A short description of test [9]: qHTS assay to test for compound auto fluorescence at 460 nm (blue) in HEK293 cells (AID 720678). The essentials: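 Blue-channel (Ex/Em 405/460 nm) intensity measured in HEK293 cultures after overnight compound exposure at 37C; signal expressed relative to triamterene. Cells plated 2,000 per well in 10% dialyzed FBS medium and allowed 4-5 hr to attach.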
Test [10] can be described thus: qHTS assay to test for compound auto fluorescence at 590 nm (red) in HEK293 cells (AID 720679). In short, it runs like this: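 Red-channel autofluorescence (Ex/Em 540/590 nm; Rose Bengal sodium reference) was measured after overnight 37C, 5% CO2 exposure of attached HEK293 cells, 2,000 per well in medium with 10% dialyzed FBS.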

The values that follow come from PubChem BioAssay (Tox21).

The structures appear in SMILES notation. Inconclusive results are not listed. Activity calls are given as the source filed them. Unless noted, calls come from the whole dose curve; as a rule, active = well fitted curve in the direction sought with a large enough effect in the repeat runs; inconclusive = weak or mixed curves; inactive = no such curve, though single readings can be large; an effect the other way counts as inactive or inconclusive.

For `CC(CN(C)C)CN1c2ccccc2S(=O)(=O)c2ccccc21` (stereo not given), the Potency entry in [1], in test [2], in test [3], in test [4], in test [5] and in test [6] was “inactive” each time. Moreover, the Potency result in [7], in [8], in test [9] and in [10] was “inactive” in each case.

On to `CCCCOC(=O)C(=O)Nc1cccc(-c2nn[nH]n2)c1`, for which the Potency result in [1], in [2], in test [3], in [4], in test [5] and in test [6] was “inactive” throughout. Moreover, the Potency result in test [7], in test [8], in [9] and in test [10] was “inactive” throughout.

In the case of `COC(=O)[C@H]1[C@H]2C[C@@H]3c4[nH]c5cc(OC)ccc5c4CCN3C[C@H]2C[C@@H](OC(=O)/C=C/c2cc(OC)c(OC)c(OC)c2)[C@@H]1OC`, the Potency result in test [1], in test [2], in test [3], in [4], in [5] and in test [6] was “inactive” in each case. For the same compound, the Potency result in [7], in [8], in [9] and in test [10] was “inactive” throughout.

As to `O=P(O)(O)OC(Cn1cncn1)(Cn1cncn1)c1ccc(F)cc1F`, the Potency result in [1], in test [2], in [3], in [4], in [5] and in [6] was “inactive” throughout. Also, the Potency entry in test [7], in test [8], in test [9] and in test [10] was “inactive” throughout.

Take `CCC(=O)OCC(=O)[C@@]1(OC(=O)CC)[C@H](C)C[C@H]2[C@@H]3CCC4=CC(=O)C=C[C@]4(C)[C@@]3(F)[C@@H](O)C[C@@]21C`: the Potency entry in test [1], in test [2], in [3], in test [4], in test [5] and in [7] was “inactive” throughout. Further, the Potency entry in test [8], in test [9] and in test [10] was “inactive” each time. In addition, the Potency in [6] is 29.8 µM (active).

As to `O=C(CCCN1CCC(C(=O)c2ccc(F)cc2)CC1)c1ccc(F)cc1`, the Potency result in test [1], in test [2], in test [3], in [4], in test [5] and in [6] was “inactive” throughout. Besides, the Potency result in test [7], in test [8], in [9] and in test [10] was “inactive” each time.

Regarding `CC(C)CN(C[C@@H](O)[C@H](Cc1ccccc1)NC(=O)O[C@H]1CO[C@H]2OCC[C@H]21)S(=O)(=O)c1ccc(N)cc1`, the Potency entry in test [1], in [2], in [3], in test [4], in [5] and in test [6] was “inactive” each time. Further, the Potency result in [7], in [8], in test [9] and in test [10] was “inactive” throughout.

With `CO[C@H]1O[C@@H]2O[C@@]3(C)CC[C@H]4[C@H](C)CC[C@@H]([C@H]1C)[C@@]24OO3`, the Potency entry in test [1], in [2], in test [3], in test [4], in test [5] and in [6] was “inactive” in each case. The Potency entry in test [7], in [8], in [9] and in [10] was “inactive” throughout.

Regarding `O.O=C([O-])CC([S-])C(=O)[O-].[Au+].[Na+].[Na+]` (stereo not given), the Potency result in [1], in test [2], in test [3], in [4], in test [5] and in [6] was “inactive” throughout. The Potency entry in test [7], in [8], in test [9] and in [10] was “inactive” each time.

`O=C(NCCNCC(O)COc1ccc(O)cc1)N1CCOCC1` (stereo not given): the Potency result in [1], in [2], in [3], in [4], in test [5] and in test [6] was “inactive” in each case. The Potency entry in test [7], in test [8], in test [9] and in test [10] was “inactive” each time.

Take `CC1CC(OC(=O)C(O)c2ccccc2)CC(C)(C)C1` (stereo not given): the Potency entry in [1], in [2], in [3], in test [4], in test [5] and in test [7] was “inactive” throughout. Moreover, the Potency entry in test [8], in test [9] and in test [10] was “inactive” throughout. In addition, the Potency in [6] is 13.3 µM (active).

Consider `CC(=O)OC[C@H]1O[C@@H](O[C@H]2[C@H](O)[C@@H](OC(=O)c3ccccc3C(=O)O)[C@H](O)O[C@@H]2COC(C)=O)[C@H](O)[C@@H](OC(=O)c2ccccc2C(=O)O)[C@@H]1O`, for which the Potency entry in [1], in test [2], in [3], in [4], in [5] and in [6] was “inactive” each time. The Potency entry in test [7], in [8], in test [9] and in test [10] was “inactive” each time.

On to `C[N+]1(C)CCN(CC(O)(c2ccccc2)C2CCCCC2)CC1` (stereo not given), for which the Potency result in test [1], in test [2], in test [3], in [4], in test [5] and in test [6] was “inactive” in each case. Further, the Potency entry in test [7], in test [8], in test [9] and in [10] was “inactive” throughout.

For `OC[C@@H](O)C(O)[C@H](O)CO`, the Potency entry in [1], in test [2], in test [3], in test [4], in [5] and in test [6] was “inactive” throughout. The Potency result in [7], in [8], in [9] and in test [10] was “inactive” in each case.

Take `NC(=O)Oc1ccc(Cc2ccccc2)cc1`: the Potency entry in test [1], in [2], in test [3], in [4], in test [5] and in test [7] was “inactive” in each case. Also, the Potency entry in [8], in test [9] and in test [10] was “inactive” throughout. Also, the Potency in test [6] is 21.1 µM (active).

With `NCCC[C@H](N)C(=O)O`, the Potency result in test [1], in test [2], in test [3], in test [4], in test [5] and in [6] was “inactive” in each case. Further, the Potency result in [7], in [8], in [9] and in test [10] was “inactive” each time.

On to `Cc1onc(-c2ccccc2)c1C(=O)N[C@@H]1C(=O)N2[C@@H]1SC(C)(C)[C@@H]2C(=O)O`, for which the Potency result in [1], in test [2], in [3], in test [4], in [5] and in test [6] was “inactive” in each case. Moreover, the Potency entry in test [7], in test [8], in test [9] and in test [10] was “inactive” in each case.
